The list is not random: actives were taken first. Their share in the collection is about 14%.
Lassa entry inh: Lassa virus entry inhibition; Lassa virus pseudotype entry inhibition, cell reporter; Potency, µM (titrated, usually from 37.9 µM), without a hit: top-dose activity change, negative = inhibition, actives largely listed as inhibitors; 300,000 compounds, 1.2% hits; calls by dose curve; tested in HEK293 cells; also: potency is read from the fitted curve at half-maximal effect; nearly all actives have a fitted effect of over 50% in size
Marburg entry inh: blocks Marburg virus binding to or entry into cells | Marburg virus pseudotyped entry inhibition, cell reporter | 300,000 compounds, 1.8% hits | Potency, µM (highest dose often 37.8 µM), for inactives: at the highest dose activity change, negative = inhibition, actives largely listed as inhibitors; calls by dose curve; tested in HEK293 cells; also: potency is read from the fitted curve at half-maximal effect
HCMV inh: human cytomegalovirus inhibition; 410,000 compounds, 4.5% hits; activity change, negative = inhibition, % at 57.5 µM; AID 1259415; HFF cells, HCMV-luciferase reporter, 72 h; hits give low values; in the data active = activity change below about -60%; inconclusive = no clear call, values can overlap the other calls; inactive = above about -39%
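Cell-based, HFFs, 1000 cells/well, 16 h 37C; cpds in DMSO + HCMV-luc, MOI 1 PFU/cell; 72 h 37C; OneGlo luminescence after 5 min RT; norm. to buffer vs Salinomycin 10uM.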
HCV inh: blocks hepatitis C virus; Huh7.5.1 HCVcc-Cre infection, luciferase reporter, 44 h; Potency, µM (top dose mostly 41.8 µM), for inactives: at the highest dose activity change, negative = inhibition, actives largely listed as inhibitors; 340,000 compounds, 3.4% hits; AID 651820; also: potency is read from the fitted curve at half-maximal effect
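After 44 h co-culture of compound, cells and HCVcc-Cre (~0.5 moi), substrate is added for 15 min at room temperature and luciferase measured over 15 sec. Cells were seeded at 1,000/well and pre-cultured 4 h.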
Pf growth 96h: P. falciparum growth inhibition at 96 hours | P. falciparum luciferase reporter growth, 96 h | Potency, µM (series often up to 28.7 µM), for the others: at the top dose activity change, negative = inhibition, actives largely listed as inhibitors | 320,000 compounds, 6.9% hits; also: potency is read from the fitted curve at half-maximal effect
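Luminescence readout: decreased luciferase signal marks inhibited growth of reporter-expressing P. falciparum in infected red cells (2% hematocrit, 0.05% parasitemia final), exposed to compound two generations (96 h, 37 C, 5% CO2).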
Pf growth 48h: P. falciparum growth inhibition at 48 hours (one generation) | P. falciparum luciferase growth in erythrocytes, 48 h | Potency, µM (doses to about 28.7 µM), for inactives: at the highest dose activity change, negative = inhibition, usual class: inhibitors | 310,000 compounds, 5.9% hits; also: potency is read from the fitted curve at half-maximal effect
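Luciferase-expressing parasites in RBCs, 2% Hct / 0.1% parasitemia final; RPMI 1640 + 0.5% Albumax; 37 C, 5% CO2, one generation; luminescence read-out, lower signal = inhibition.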
An asterisk follows results filed as active; ? = inconclusive; . = no result shown; + = active, no number; ! = repeats disagree; [ ] = another dose, or the depositor's remark. Unless noted, calls follow the shape of the dose curve; as a rule, active = well fitted inhibition curve with a large enough effect; inconclusive = small, poorly fitted or top-dose-only effect, or another doubt; inactive = no such curve, though single readings can be large or run the other way. % is scaled to controls: 0 for no effect and ±100 for the full control effect.

SMILES	Lassa entry inh	Marburg entry inh	HCMV inh	HCV inh	Pf growth 96h	Pf growth 48h
COc1cc2nc(Nc3ccc(F)cc3)nc(N)c2cc1OC	17.0%[46.1 µM]	?	65.0	?	27.4%	0.522µM*
COc1ccccc1C1CC(c2cccs2)=Nc2ccccc2S1 (stereo not drawn)	?	-13.0%[46.1 µM]	16.6	?	10.4µM*	.
CCC1Nc2ncnc(N3CCOCC3)c2N(Cc2ccc(OC)cc2)C1=O (stereo not drawn)	.	.	-10.3	7.6%	.	.
Cc1ccc(NC(=O)C(C)Sc2nc3c(c(=O)[nH]2)CCCC3)cc1Cl (stereo not drawn)	-1.2%[46.1 µM]	-15.2%[46.1 µM]	-8.5	.	.	.
C[C@H](Cn1cnc2c(N)ncnc21)OCP(=O)(O)O	.	.	.	.	-13.3%	7.8%
CCOC(=O)C1(CCCc2ccccc2)CCN(C(=O)C2CCCN(C(N)=O)C2)CC1 (stereo not drawn)	5.5%[46.1 µM]	?	-35.6	6.8%	13.1µM*	?
Cc1cc2nc(-c3ccc(Cl)cc3)c(CC3CCCCC3)n2c(C)c1Br	.	.	15.6	.	.	.
CCc1ccc(OCC(=O)N2CCc3ccccc32)cc1	-10.3%[46.1 µM]	?	20.3	-8.8%	41.1%	36.6%
Cc1cc(C)c(OCC(=O)Nc2ccc(NC(=O)c3ccco3)cc2)c([N+](=O)[O-])c1	-1.4%	-15.1%	-33.8	-19.4%	?	?
CCc1nc2ccc(C(=O)NCc3ccc(OC)cc3)cn2c1N(CCC(C)C)CCN(C)C	.	.	-25.7	.	.	.
CCOC(=O)c1c(NC(=O)CN2CCCCC2)sc2c1CCN(C(=O)OCC)C2	?	?	-60.0*	10µM*	5.22µM*	10.4µM*
CNc1ncnc2c1ncn2[C@H]1CN(CCc2ccccc2)C[C@@H](CO)O1	.	.	17.4	.	.	.
CC(C)CCN1C(=O)c2ccc(C(=O)NCC3CCCO3)cc2C1=O (stereo not drawn)	1.2%	20.1%[46.1 µM]	-0.2	16.9%	4.15µM*	1.7%
CCCCN(CCCC)C(=O)c1cc2c(=O)n3ccccc3nc2s1	19.3%[46.1 µM]	-10.4%[46.1 µM]	?	.	.	.
COC(=O)c1cc(=O)n(Cc2ccc(OC)c(OC)c2)c(=Nc2ccc(F)cc2)s1	.	-6.9%	-36.3	11.2µM*	-23.1%	.
CCN(CC)C(=O)c1ccc(NC(=O)c2cc(S(=O)(=O)N3CCCCCC3)ccc2OC)cc1	-1.5%	-19.9%[46.1 µM]	-17.6	?	9.28µM*	7.38µM*
COc1c(C)cc(C(=O)C2CCCN(Cc3ccc(Oc4ncccn4)cc3)C2)cc1C (stereo not drawn)	.	.	-83.0*	?	-29.1%	?
COc1cc2c(cc1OC)CN(Cc1cc(=O)oc3cc(C)c(Cl)cc13)CC2	0.2%	?	-17.5	?	?	9.28µM*
CCCCSCCCNC(=O)c1cc(-c2cccnc2)nc2ccc(S(=O)(=O)N3CCC(C)CC3)cc12	24.8%[46.1 µM]	.	20.5	.	.	.
CN(C)CCCN(C(=O)c1ccc2c(c1)CCCC2)c1nc2c(F)cccc2s1	?	-17.7%	-34.9	7.94µM*	?	9.28µM*
Cc1cccc(NC(=O)Nc2ccc([N+](=O)[O-])cc2)n1	.	.	-62.3*	-11.4%	13.3%	9.9%
CCCCNC(=O)CCn1c(=O)c2ccccc2n(Cc2ccccc2C#N)c1=O	-3.8%[46.1 µM]	0.2%[46.1 µM]	2.8	.	.	.
CC(C)N(c1ccccc1)c1ccc(NC(=S)NCCN(C)C)cc1	?	11.2µM*	-26.0	?	0.0%	-22.8%
COc1ccc(C(=O)C(CN2CCOCC2)c2ccccc2)cc1 (stereo not drawn)	13µM*	?	-99.5*	?	?	.
Cc1ccc(S(=O)(=O)NCCc2csc(-c3cccc(F)c3)n2)cc1	-1.1%[46.1 µM]	.	-24.0	.	.	.
SMILES	Lassa entry inh	Marburg entry inh	HCMV inh	HCV inh	Pf growth 96h	Pf growth 48h
Cc1ccc(C)c(NC(=O)CSc2ncc3c(n2)-c2cc(Cl)ccc2N(Cc2ccccc2F)S3(=O)=O)c1	1.1%[46.1 µM]	.	6.4	.	.	.
CCN(CC(=O)Nc1c(F)cccc1F)C(=O)CCNC(=O)c1ccc([N+](=O)[O-])cc1	2.2%	?	-25.5	-5.5%	-2.2%	-6.8%
C[C@@H]1CCC(=O)N(CC[C@H](Sc2ccc(Br)cc2)c2ccccc2)CC1	.	.	7.9	?	?	?
C=CCn1c(C)cc(C(=O)CN2C(=O)c3ccccc3S2(=O)=O)c1C	?	?	.	19.2%	-35.1%	?
O=C(O)CCCn1ccc2cc(S(=O)(=O)N3CCCC3)ccc21	.	.	-1.2	11.7%	13.1µM*	2.6%
COc1cc2c3nnc(-c4ccccc4)c-3cn(Cc3ccc(F)cc3)c2cc1OC	-14.7%	?	-66.0*	-21.0%	?	-36.8%[1.15 µM]
CCc1ccc(CNCCc2c[nH]c3ccccc23)cc1	.	.	4.3	-3.0%	7.38µM*	2.9%
CCOC(=O)C1=C(C)N=c2sc(=Cc3cc(Cl)c(OCC(=O)O)c(OC)c3)c(=O)n2C1c1ccccc1Cl (stereo not drawn)	.	.	-32.5	.	.	.
CCn1c(C)cc(C(=O)CN2C(=O)c3ccccc3S2(=O)=O)c1C	1.41µM*	?	?	-17.9%	-14.8%	-9.4%
Cc1cccnc1NC(=O)c1ccccc1NC(=O)C(C)(C)C	16.5%	-10.2%[46.1 µM]	-17.7	14.8%	-18.1%	-8.4%
COc1cccc(-c2nc(-c3ccc(-c4ccccc4)nc3OC)no2)c1	7.3%[46.1 µM]	17.0%[46.1 µM]	19.5	.	.	.
N#Cc1ccccc1OCC(=O)N1CCN(c2ccccc2F)CC1	.	13.4%[46.1 µM]	12.9	.	.	.
O=C(CCCN1C(=O)S/C(=C\c2ccccc2)C1=O)NNC(=O)c1ccccc1O	?	1.78µM*	-82.7*	?	-11.6%	21.1%
CC(=O)C(C)Oc1ccc2c3c(c(=O)oc2c1C)CCCC3 (stereo not drawn)	-29.2%	2.5%	-10.5	10µM*	8.28µM*	9.28µM*
COc1ccc(C2=NCC(C)n3nc4ccccc4c32)cc1 (stereo not drawn)	.	.	9.0	.	.	.
COc1ccc(C(=O)COC(=O)c2cc(-c3ccccc3)nc3c(C)cccc23)cc1	-10.7%[46.1 µM]	.	-5.1	.	.	.
Cc1ccc(Nc2ncnc(N)n2)cc1C	.	.	-38.6	18.5%	4.15µM*	-43.8%
O=C(c1ccccc1)C(CCC(CN1CCOCC1)C(=O)c1ccccc1)CN1CCOCC1 (stereo not drawn)	14.1µM*	?	-105.4*	5.62µM*	?	-20.9%
C#CCn1c(=NC(=O)c2ccc(S(=O)(=O)N3CCc4ccccc4C3)cc2)sc2cc(S(N)(=O)=O)ccc21	9.2µM*	14.1µM*	.	-20.1%	5.22µM*	?

Source: PubChem BioAssay (National Center for Advancing Translational Sciences (NCATS))
